Measurements published in PubChem BioAssay (Tox21).
Inconclusive results are not listed. A call without a number means that no potency is given here. Values without a mark were called inactive. Active and inactive are the calls of the source. Calls come from the whole dose curve; as a rule, active = well fitted curve in the direction sought with a large enough effect in the repeat runs; inconclusive = weak or mixed curves; inactive = no such curve, though single readings can be large; an effect the other way counts as inactive or inconclusive.

How the values were obtained:
[1] = biological target: Cytochrome P450 2D6 (Homo sapiens) (UniProt P10635); test: Cytochrome P450 Family 2 Subfamily D Member 6 (CYP2D6) small molecule antagonists: luciferase reporter qHTS assay (AID 1671196); note: nearly all actives have a fitted effect of over 50% in size; note: potency is the fitted concentration of half-maximal effect; for activity change, negative = inhibition: series mostly up to about 120 µM
Cytochrome P450 2D6 (Homo sapiens), sequence (P10635 whole entry, looked up): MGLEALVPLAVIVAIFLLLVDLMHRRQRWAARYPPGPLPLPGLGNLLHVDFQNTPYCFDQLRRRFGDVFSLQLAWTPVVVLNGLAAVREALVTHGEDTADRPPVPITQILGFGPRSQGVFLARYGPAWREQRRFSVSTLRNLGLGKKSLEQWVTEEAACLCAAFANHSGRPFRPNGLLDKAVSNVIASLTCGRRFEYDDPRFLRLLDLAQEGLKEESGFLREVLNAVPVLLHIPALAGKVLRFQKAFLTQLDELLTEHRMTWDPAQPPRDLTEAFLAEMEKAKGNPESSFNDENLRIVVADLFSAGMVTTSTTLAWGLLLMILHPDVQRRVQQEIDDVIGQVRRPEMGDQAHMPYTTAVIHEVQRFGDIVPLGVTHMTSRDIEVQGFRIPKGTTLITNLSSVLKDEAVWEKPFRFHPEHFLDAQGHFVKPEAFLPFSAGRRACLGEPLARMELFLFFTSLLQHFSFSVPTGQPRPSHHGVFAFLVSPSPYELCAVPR
Method in brief: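 Cell-free P450-Glo system: CYP2D6 with proluciferin substrate was pre-incubated with compound for 10 min, then reacted with NADPH regeneration for 1 h at room temperature. Luciferin product was detected after 20 min, and data were reported as relative luminescence units.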

[2] = biological target: Cytochrome P450 2C19 (Homo sapiens) (UniProt P33261); test: Cytochrome P450 Family 2 Subfamily C Member 19 (CYP2C19) small molecule antagonists: luciferase reporter qHTS assay (AID 1671197); note: nearly all actives have a fitted effect of over 65% in size; note: potency is the fitted concentration of half-maximal effect; for activity change, negative = inhibition: series mostly up to about 120 µM
Cytochrome P450 2C19 (Homo sapiens), sequence (P33261 whole entry, looked up): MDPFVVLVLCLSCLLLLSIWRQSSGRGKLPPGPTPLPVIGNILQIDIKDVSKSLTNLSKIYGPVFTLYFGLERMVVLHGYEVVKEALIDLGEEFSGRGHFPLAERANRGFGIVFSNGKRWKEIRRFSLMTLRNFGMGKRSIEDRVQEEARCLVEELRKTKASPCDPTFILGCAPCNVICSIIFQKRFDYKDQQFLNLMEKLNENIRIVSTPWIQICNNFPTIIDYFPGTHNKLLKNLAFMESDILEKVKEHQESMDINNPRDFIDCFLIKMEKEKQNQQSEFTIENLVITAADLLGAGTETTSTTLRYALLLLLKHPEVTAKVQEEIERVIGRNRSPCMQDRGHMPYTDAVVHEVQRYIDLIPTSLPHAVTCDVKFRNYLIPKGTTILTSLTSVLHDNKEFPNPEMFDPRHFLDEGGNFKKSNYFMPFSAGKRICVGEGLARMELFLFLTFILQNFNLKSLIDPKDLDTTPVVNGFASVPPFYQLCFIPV
Method in brief: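 Quantitative high-throughput screen of the Tox21 library using CYP2C19 with proluciferin substrate. Reaction: NADPH regeneration, 37C, 1 h, after 10 min compound preincubation at room temperature. Readout: luminescence.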

[3] = biological target: Cytochrome P450 2C9 (Homo sapiens) (UniProt P11712); test: Cytochrome P450 Family 2 Subfamily C Member 9 (CYP2C9) small molecule antagonists: luciferase reporter qHTS assay (AID 1671198); note: nearly all actives have a fitted effect of over 50% in size; note: potency is the fitted concentration of half-maximal effect; for activity change, negative = inhibition: series mostly up to about 120 µM
Cytochrome P450 2C9 (Homo sapiens), sequence (P11712 whole entry, looked up): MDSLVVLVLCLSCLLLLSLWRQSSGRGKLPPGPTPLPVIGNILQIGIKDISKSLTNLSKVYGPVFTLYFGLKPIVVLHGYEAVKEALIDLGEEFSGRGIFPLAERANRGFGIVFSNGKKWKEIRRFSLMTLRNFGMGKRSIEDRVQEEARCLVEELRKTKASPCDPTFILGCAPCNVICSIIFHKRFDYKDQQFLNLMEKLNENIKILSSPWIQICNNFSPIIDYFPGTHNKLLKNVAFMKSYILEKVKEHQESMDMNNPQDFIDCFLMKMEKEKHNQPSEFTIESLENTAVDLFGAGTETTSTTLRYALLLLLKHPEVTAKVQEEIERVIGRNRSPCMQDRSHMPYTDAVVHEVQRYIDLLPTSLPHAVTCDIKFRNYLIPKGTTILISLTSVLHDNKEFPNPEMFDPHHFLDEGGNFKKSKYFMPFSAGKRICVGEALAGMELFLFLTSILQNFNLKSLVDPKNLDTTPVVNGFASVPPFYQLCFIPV
Method in brief: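 CYP2C9 activity was measured with a P450-Glo proluciferin substrate. Enzyme–substrate mix was held with compound for 10 min at room temperature, then NADPH regeneration solution was added for 1 h at 37C. Luciferin product was read as luminescence.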

[4] = biological target: Cytochrome P450 1A2 (Homo sapiens) (UniProt P05177); test: Cytochrome P450 Family 1 Subfamily A Member 2 (CYP1A2) small molecule antagonists: luciferase reporter qHTS assay (AID 1671199); note: nearly all actives have a fitted effect of over 50% in size; note: potency is the fitted concentration of half-maximal effect; for activity change, negative = inhibition: series mostly up to about 120 µM
Cytochrome P450 1A2 (Homo sapiens), sequence (P05177 whole entry, looked up): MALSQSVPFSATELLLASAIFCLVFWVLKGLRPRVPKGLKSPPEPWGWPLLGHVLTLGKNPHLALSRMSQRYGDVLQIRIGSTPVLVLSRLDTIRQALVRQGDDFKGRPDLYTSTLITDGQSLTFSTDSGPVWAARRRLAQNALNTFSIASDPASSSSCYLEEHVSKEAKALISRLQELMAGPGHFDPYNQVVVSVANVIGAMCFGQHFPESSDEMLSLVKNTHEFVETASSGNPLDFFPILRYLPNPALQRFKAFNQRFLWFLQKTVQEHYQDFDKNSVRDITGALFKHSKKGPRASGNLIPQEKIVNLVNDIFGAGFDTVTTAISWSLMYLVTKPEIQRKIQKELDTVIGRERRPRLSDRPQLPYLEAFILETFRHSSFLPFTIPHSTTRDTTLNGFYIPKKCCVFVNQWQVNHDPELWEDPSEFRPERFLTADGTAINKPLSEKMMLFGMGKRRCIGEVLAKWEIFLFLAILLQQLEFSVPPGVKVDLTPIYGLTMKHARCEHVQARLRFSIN
Method in brief: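 P450-Glo CYP1A2 enzyme–proluciferin substrate mix with compound 10 min at room temperature, then NADPH regeneration 1 h at room temperature. Luciferin detection reagent added, luminescence read after 20 min; furafylline positive control.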

[5] = biological target: Voltage-gated inwardly rectifying potassium channel KCNH2 (Homo sapiens) (UniProt Q12809); test: Human Ether-a-go-go-Related Gene (hERG) channel small molecule antagonists: fluorescence cell-based qHTS assay (AID 1671200);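 note: hERG-expressing U2OS cells given a thallium stimulus after FluxOR II dye loading; series mostly up to about 77 µM; nearly all actives have a fitted effect of over 50% in size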
Voltage-gated inwardly rectifying potassium channel KCNH2 (Homo sapiens), sequence (Q12809 whole entry, looked up): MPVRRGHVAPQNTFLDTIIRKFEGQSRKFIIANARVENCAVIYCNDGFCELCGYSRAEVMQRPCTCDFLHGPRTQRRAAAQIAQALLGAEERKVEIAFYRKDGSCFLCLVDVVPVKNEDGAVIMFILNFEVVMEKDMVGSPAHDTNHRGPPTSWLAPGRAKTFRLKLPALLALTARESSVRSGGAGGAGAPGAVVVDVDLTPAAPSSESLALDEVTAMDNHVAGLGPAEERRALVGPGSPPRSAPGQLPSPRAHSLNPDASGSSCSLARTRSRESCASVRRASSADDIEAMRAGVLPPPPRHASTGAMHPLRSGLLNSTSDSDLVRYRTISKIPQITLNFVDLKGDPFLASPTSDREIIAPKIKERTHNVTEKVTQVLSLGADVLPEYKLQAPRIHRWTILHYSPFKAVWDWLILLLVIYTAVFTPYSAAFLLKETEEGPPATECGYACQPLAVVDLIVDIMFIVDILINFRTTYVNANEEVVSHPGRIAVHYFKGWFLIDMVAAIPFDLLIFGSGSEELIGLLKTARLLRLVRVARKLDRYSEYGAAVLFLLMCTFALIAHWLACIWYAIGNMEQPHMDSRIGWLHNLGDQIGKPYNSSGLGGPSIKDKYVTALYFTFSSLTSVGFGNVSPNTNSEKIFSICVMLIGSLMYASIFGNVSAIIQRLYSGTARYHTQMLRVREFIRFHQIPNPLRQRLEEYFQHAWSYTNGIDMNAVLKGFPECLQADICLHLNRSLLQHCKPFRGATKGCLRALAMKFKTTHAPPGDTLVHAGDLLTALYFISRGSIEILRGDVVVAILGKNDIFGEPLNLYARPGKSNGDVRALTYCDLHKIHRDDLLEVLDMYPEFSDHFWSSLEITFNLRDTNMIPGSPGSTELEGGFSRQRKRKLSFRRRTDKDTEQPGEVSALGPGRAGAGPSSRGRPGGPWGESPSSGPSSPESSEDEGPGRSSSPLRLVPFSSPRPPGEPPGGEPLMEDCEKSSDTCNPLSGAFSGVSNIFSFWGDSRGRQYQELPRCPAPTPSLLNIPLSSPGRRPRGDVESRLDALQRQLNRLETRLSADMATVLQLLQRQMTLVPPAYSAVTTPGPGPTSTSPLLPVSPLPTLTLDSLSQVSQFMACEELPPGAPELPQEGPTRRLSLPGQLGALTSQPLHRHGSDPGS
Method in brief: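 Channel function was assessed by thallium flux. Cells seeded the previous day and kept at 37 C took up FluxOR II dye over 1 h in the dark at room temperature, then sat another 10 min before stimulation.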

[6] = biological target: Cytochrome P450 3A4 (Homo sapiens) (UniProt P08684); test: Cytochrome P450 Family 3 Subfamily A Member 4 (CYP3A4) small molecule antagonists: luciferase reporter qHTS assay (AID 1671201)
Cytochrome P450 3A4 (Homo sapiens), sequence (P08684 whole entry, looked up): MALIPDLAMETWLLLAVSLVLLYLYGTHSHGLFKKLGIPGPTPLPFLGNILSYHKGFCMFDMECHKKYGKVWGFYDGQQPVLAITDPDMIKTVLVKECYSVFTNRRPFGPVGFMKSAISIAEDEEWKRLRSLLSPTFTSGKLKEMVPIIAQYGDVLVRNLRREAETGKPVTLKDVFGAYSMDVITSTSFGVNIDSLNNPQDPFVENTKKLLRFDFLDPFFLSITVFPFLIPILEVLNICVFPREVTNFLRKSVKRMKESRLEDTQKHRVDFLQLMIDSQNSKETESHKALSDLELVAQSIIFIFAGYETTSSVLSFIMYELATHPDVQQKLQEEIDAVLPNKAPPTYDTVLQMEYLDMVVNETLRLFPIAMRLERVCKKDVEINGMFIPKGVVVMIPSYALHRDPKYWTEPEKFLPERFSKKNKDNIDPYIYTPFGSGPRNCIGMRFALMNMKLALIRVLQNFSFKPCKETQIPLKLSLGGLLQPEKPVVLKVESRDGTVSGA
Method in brief: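 Compounds in DMSO were pin-transferred onto CYP3A4 enzyme-substrate mix and held 10 min at room temperature. NADPH regenerating solution started the reaction for 1 h; luciferin detection reagent stopped it, and luminescence was read after 20 min.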

| SMILES | Potency [1] | Potency [2] | Potency [3] | Potency [4] | Potency [5] | Potency [6] | activity change, negative = inhibition [1] | activity change, negative = inhibition [2] | activity change, negative = inhibition [3] | activity change, negative = inhibition [4] | activity change, negative = inhibition [5] | activity change, negative = inhibition [6] |
| --- | --- | --- | --- | --- | --- | --- | --- | --- | --- | --- | --- | --- |
| CN(C)CCCSc1ccccc1NC(=O)/C=C/c1ccccc1 | 0.389 µM (active) | 38.9 µM (active) | inactive | inactive | inactive | inactive | – | – | – | – | – | – |
| O=c1[nH]c(=O)n([C@H]2C[C@H](O)[C@@H](CO)O2)cc1I | inactive | inactive | inactive | inactive | inactive | inactive | – | – | – | – | – | – |
| CC1(C)CO[C@@H](CC(=O)O)CN1 | inactive | inactive | inactive | inactive | inactive | inactive | – | – | – | – | – | – |
| CCCCCCCCCCCCCCCCC | inactive | inactive | inactive | 12.6 µM (active) | inactive | inactive | – | – | – | – | – | – |
| CC1=CC(C)C(C=O)CC1 (stereo unspecified) | inactive | inactive | inactive | inactive | inactive | inactive | – | – | – | – | – | – |
| FC1(F)C(F)(F)C(F)(F)C2(F)C(F)(F)C(F)(F)C(F)(F)C(F)(F)C2(F)C1(F)F (stereo unspecified) | inactive | inactive | inactive | inactive | inactive | inactive | – | – | – | – | – | – |
| NC(=O)Nc1ccccc1 | inactive | inactive | inactive | inactive | inactive | inactive | – | – | – | – | – | – |
| COc1nc(N)nc2c1ncn2[C@@H]1O[C@H](CO)[C@@H](O)[C@@H]1O | inactive | inactive | inactive | 24.5 µM (active) | inactive | inactive | – | – | – | – | – | – |
| CC(C)(C)c1nnc(NS(=O)(=O)c2ccccc2)s1 | inactive | inactive | 27.5 µM (active) | inactive | inactive | inactive | – | – | – | – | – | – |
| C=C(C)CS(=O)(=O)O | inactive | inactive | inactive | 35.6 µM (active) | inactive | inactive | – | – | – | – | – | – |
| CC(C)OC(=O)c1ccccc1 | inactive | inactive | inactive | inactive | inactive | inactive | – | – | – | – | – | – |
| CN1CCCC1 | inactive | inactive | inactive | inactive | inactive | inactive | – | – | – | – | – | – |
| C[C@H]1C[C@@H](O)CC(C)(C)C1 | inactive | inactive | inactive | inactive | inactive | inactive | – | – | – | – | – | – |
| Cc1cc2c(cc1S(N)(=O)=O)S(=O)(=O)CCC2 | inactive | inactive | inactive | inactive | inactive | inactive | – | – | – | – | – | – |
| CN1CCC(=C2c3ccccc3CC(=O)c3sccc32)CC1 | 2.45 µM (active) | 34.7 µM (active) | inactive | inactive | inactive | inactive | – | – | – | – | – | – |
| CCCCCOC(=O)CCCCC | inactive | inactive | inactive | inactive | inactive | inactive | – | – | – | – | – | – |

| SMILES | Potency [1] | Potency [2] | Potency [3] | Potency [4] | Potency [5] | Potency [6] | activity change, negative = inhibition [1] | activity change, negative = inhibition [2] | activity change, negative = inhibition [3] | activity change, negative = inhibition [4] | activity change, negative = inhibition [5] | activity change, negative = inhibition [6] |
| --- | --- | --- | --- | --- | --- | --- | --- | --- | --- | --- | --- | --- |
| CCO/C([O-])=N/c1c[n+](N2CCOCC2)no1 | inactive | inactive | inactive | inactive | inactive | inactive | – | – | – | – | – | – |
| C1OCOCO1 | inactive | inactive | inactive | inactive | inactive | inactive | – | – | – | – | – | – |
| NC(=O)c1ccc(N)cc1 | inactive | inactive | inactive | inactive | inactive | inactive | – | – | – | – | – | – |
| CC[N+](C)(C)c1cccc(O)c1 | inactive | inactive | inactive | inactive | inactive | inactive | – | – | – | – | – | – |
| COc1ccc2c(c1)CCCC2=O | inactive | inactive | inactive | 13.8 µM (active) | inactive | inactive | – | – | – | – | – | – |
| CC(C)(C)NCCNC(C)(C)C | inactive | 35.6 µM (active) | inactive | inactive | inactive | inactive | – | – | – | – | – | – |
| CCCCCSCCCCC | inactive | inactive | inactive | inactive | inactive | inactive | – | – | – | – | – | – |
| O=C(O)CN(CCOCCOCCN(CC(=O)O)CC(=O)O)CC(=O)O | – | – | – | – | – | – | -9.59% [at 0.435 µM] | -11.6% [at 0.435 µM] | 4.56% [at 0.435 µM] | -6.73% [at 0.435 µM] | 0.825% [at 0.29 µM] | 0.649% [at 0.435 µM] |
| CCOC(C)(C)C | inactive | inactive | inactive | inactive | inactive | inactive | – | – | – | – | – | – |
| Nc1cc(=O)[nH]c(N)n1 | inactive | inactive | inactive | inactive | inactive | inactive | – | – | – | – | – | – |
| C[N+](C)(C)CCCCCC[N+](C)(C)C | inactive | inactive | inactive | inactive | inactive | inactive | – | – | – | – | – | – |
| OC[C@]1(O)OC[C@@H](O)[C@H](O)[C@@H]1O | inactive | inactive | inactive | inactive | inactive | inactive | – | – | – | – | – | – |
| CCC(=O)OC(C)c1ccccc1 (stereo unspecified) | inactive | inactive | inactive | inactive | inactive | inactive | – | – | – | – | – | – |
| COc1c(N2C[C@@H]3CCCN[C@@H]3C2)c(F)cc2c(=O)c(C(=O)O)cn(C3CC3)c12 | inactive | inactive | inactive | inactive | inactive | inactive | – | – | – | – | – | – |
| C=CCS(=O)(=O)O | inactive | inactive | inactive | inactive | inactive | inactive | – | – | – | – | – | – |
